# In PubChem BioAssay (EPA / NIEHS):
# Results filed as inconclusive are left out. Active and inactive are the calls of the source. Rule for the calls, unless noted: active = hit-call score of the fitted dose curve at least 0.9, where 1 is the maximum; inactive = score below 0.9.
# How the values were obtained:
# [1] = CCTE_Shafer_MEA_acute_spike_number: CCTE's Neural Acute Assay for Total Number of Spikes, Shafer Lab (AID 2284008);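 for AC50: curve fitted for decrease in spike count so AC50 reflects inhibitors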
# Method in brief: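 Total spike count from 40 min recordings before and during compound exposure (0.03-40 uM), given as per-well percent change. Cortical cultures from rat, DIV 13 or 15, 37 C; adaptive detection threshold 8x rms noise.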
# [2] = CCTE_Shafer_MEA_acute_firing_rate_mean: CCTE's Neural Acute Assay for Mean Firing Rate, Shafer Lab (AID 2284009);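 note: analyzed for loss of signal so actives lower firing rate relative to DMSO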
# Method in brief: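 Read-out: well-mean spike rate (spikes/recording length/electrodes), % change from 40 min pre-dose baseline to 40 min with compound. Rat cortical cultures, DIV 13 or 15, 37 C; 0.03-40 uM; DMSO as negative control.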
# [3] = CCTE_Harrill_HTTr_Viability_MCF7: CCTE's 6-hour Cell Viability Assessment for the High-Throughput Transcriptomics (HTTr) Platform, in MCF-7 cells cultured in DMEM + 10% fetal bovine serum, Harrill Lab (AID 2284010)
# Method in brief: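 MCF-7 cells in DMEM + 10% FBS, 384-well, exposed 6 h to an eight-point dilution series. Membrane integrity scored by high-content imaging of propidium iodide exclusion; bidirectional fit versus DMSO.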
# [4] = CCTE_Harrill_HTTr_Apoptosis_MCF7: CCTE's 6-hour Apoptosis Assessment for the High-Throughput Transcriptomics (HTTr) Platform, in MCF-7 cells cultured in DMEM + 10% fetal bovine serum, Harrill Lab (AID 2284011)
# Method in brief: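 High-content imaging of CellEvent Caspase 3/7 Green signal follows a six-hour exposure, with eight concentrations per chemical. MCF-7 cells grown in DMEM plus 10% fetal bovine serum; activity fitted in both directions against DMSO.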
# [5] = CCTE_Harrill_HTTr_CellCount_MCF7: CCTE's Cell Proliferation Assessment for the High-Throughput Transcriptomics (HTTr) Platform, Harrill Lab (AID 2284012; active = hit-call score of the fitted dose curve at least 0.9, where 1 is the maximum;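 note: cells exposed to compound for six hours; intended direction is loss of nuclei count meaning fewer cells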)
# Method in brief: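 MCF7 cells exposed 6 hours to an eight-point dilution series; Hoechst-stained nuclei counted by high-content imaging. Bidirectional curve fitting against DMSO baseline.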
# [6] = CCTE_Shafer_MEA_acute_burst_number: CCTE's Neural Acute Assay for Single-Electrode Bursts, Shafer Lab (AID 2284013)
# Method in brief: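 Rat cortical cultures, DIV 13/15; 40 min baseline, then 40 min with compound 0.03-40 uM, 37 C. Spikes: 300-5000 Hz band-pass, threshold 8x rms noise. Readout = % change in single-electrode bursts vs baseline, loss-of-signal fit.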
# [7] = CCTE_Shafer_MEA_acute_burst_duration_mean: CCTE's Neural Acute Assay for Mean Burst Duration, Shafer Lab (AID 2284014);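 note: hits are decreases in mean burst duration relative to DMSO controls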
# Method in brief: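 Primary rat cortical neurons on 16-electrode MEA wells, treated on DIV 13 or 15 with compound (0.03-40 uM; ≥3 wells each). 40-min baseline and 40-min exposure recordings at 37 C; percent change in mean burst duration per well versus DMSO.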
# [8] = CCTE_Shafer_MEA_acute_interburst_interval_mean: CCTE's Neural Acute Assay for Mean Interburst Interval, Shafer Lab (AID 2284016);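 note: percent change of mean interburst interval versus each well's own pre-dose baseline; curves fitted for decrease in interburst interval relative to DMSO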
# Method in brief: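 Primary rat cortical neurons on 16-electrode MEA wells were recorded 40 min at baseline on DIV 13 or 15, then 40 min after compound (0.03-40 uM), at 37 C. Value is percent change in mean interburst interval per well, DMSO as negative control.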
# [9] = CCTE_Shafer_MEA_acute_burst_percentage_std: CCTE's Neural Acute Assay for Standard Deviation of Burst Percentage, Shafer Lab (AID 2284018);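 note: fitted in the negative direction so actives lower burst percentage SD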
# Method in brief: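 Primary rat cortical neurons on 16-electrode MEA wells were recorded 40 min at baseline (DIV 13 or 15), then 40 min after compound (0.03-40 uM), at 37 C. Well value is SD across electrodes of spikes-in-bursts/total spikes; endpoint is percent change, DMSO-referenced.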
# [10] = CCTE_Shafer_MEA_acute_per_network_burst_spike_number_mean: CCTE's Neural Acute Assay for Average Number of Spikes in a Network Burst, Shafer Lab (AID 2284019);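 for AC50: curve fitted for loss of signal so actives reduce spikes per network burst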
# Method in brief: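 Primary rat cortical neurons on 16-electrode MEA wells, DIV 13 or 15, 37 C; 40-min baseline then 40-min recording with compound (0.03-40 uM). Spikes per network burst (total spikes/number of bursts) expressed as percent change from baseline, DMSO reference.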
# [11] = CCTE_Shafer_MEA_acute_per_network_burst_spike_number_std: CCTE's Neural Acute Assay for Standard Deviation of Number of Spikes in a Network Burst, Shafer Lab (AID 2284020);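 note: fitted for decrease in spike-number SD versus DMSO so actives lower it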
# Method in brief: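 Primary rat cortical neurons on 48-well MEAs (16 electrodes/well) recorded at DIV 13 or 15: 40-min baseline, then 40 min with compound (0.03-40 uM), 37 C. Value is percent change in SD of spikes per network burst, relative to DMSO.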
# [12] = CCTE_Shafer_MEA_acute_per_network_burst_electrodes_number_mean: CCTE's Neural Acute Assay for Mean Number of Electrodes in a Network Burst, Shafer Lab (AID 2284021);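 note: curves fitted for decreases only so hits reduce electrodes per burst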
# Method in brief: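 Percent change from baseline was computed as mean electrode count per network burst, comparing 40 min recordings before and during compound (0.03-40 uM) exposure. Cultures were rat cortical neurons at DIV 13 or 15, recorded on MEAs at 37 C with an adaptive 8x rms threshold.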
# [13] = CCTE_Simmons_MITO_basal_resp_rate: CCTE's HepG2 Seahorse XF Respirometric Screening Assay at Basal Respiratory State, Simmons Lab (AID 2284001); settings: actives raise or lower the signal
# Method in brief: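 HepG2 cells were given test chemicals at 7 concentrations, 125 nM to 100 uM final, and oxygen consumption rate was read every 6 min (3 min mix, 3 min measure) over 72 min. Basal-phase OCR was fitted bidirectionally against DMSO.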
# [14] = CCTE_Simmons_MITO_max_resp_rate: CCTE's HepG2 Seahorse XF Respirometric Screening Assay at Maximal Respiratory State [uncoupled], Simmons Lab (AID 2284002); settings: actives raise or lower the signal
# Method in brief: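 Maximal (FCCP-uncoupled) respiration rate in HepG2, from Seahorse kinetic OCR over 72 min at 6 min cycles. Compounds at 125 nM–100 uM final, 7 points, three biological replicates; both directions fit relative to DMSO.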
# [15] = CCTE_Simmons_MITO_inhib_resp_rate: CCTE's HepG2 Seahorse XF Respirometric Screening Assay at Inhibited Respiratory State [full ETC block], Simmons Lab (AID 2284006); settings: actives raise or lower the signal
# Method in brief: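 HepG2 oxygen consumption was measured by Seahorse XF after compound, FCCP, then rotenone/antimycin A injections. Seven concentrations from 125 nM to 100 uM (final) were tested, with 6-min kinetic reads over 72 minutes. Inhibited-state OCR was fitted bidirectionally against DMSO.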
# [16] = CCTE_Simmons_MITO_viability: CellTiter-Glo Viability Assessment for CCTE's HepG2 Seahorse XF Respirometric Screening Assay [post-hoc], Simmons Lab (AID 2284007; active = hit-call score of the fitted dose curve at least 0.9, where 1 is the maximum;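 for AC50: cells exposed to chemical for 90 min before the ATP read; actives lower ATP signal relative to DMSO baseline meaning reduced viability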)
# Method in brief: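 HepG2 cells exposed 90 min to 7 concentrations from 125 nM to 100 uM final, then ATP measured by luciferase luminescence. Three biological replicates per concentration; DMSO vehicle; dichlone control at 10 nM–100 uM.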
# [17] = target: Nucleoli Translocation, AR (gene 367) (UniProt P10275); assay: UPITT_HCI_U2OS_AR_TIF2_Nucleoli_Agonist: University of Pittsburgh U2OS Androgen Receptor-Transcriptional Intermediary Factor 2 (AR-TIF2) Agonism High Content Imaging Assay for Nucleoli Translocation (AID 2283998; active = hit-call score of the fitted dose curve at least 0.9, where 1 is the maximum)
# Nucleoli Translocation, AR (gene 367), sequence (P10275 whole entry, looked up): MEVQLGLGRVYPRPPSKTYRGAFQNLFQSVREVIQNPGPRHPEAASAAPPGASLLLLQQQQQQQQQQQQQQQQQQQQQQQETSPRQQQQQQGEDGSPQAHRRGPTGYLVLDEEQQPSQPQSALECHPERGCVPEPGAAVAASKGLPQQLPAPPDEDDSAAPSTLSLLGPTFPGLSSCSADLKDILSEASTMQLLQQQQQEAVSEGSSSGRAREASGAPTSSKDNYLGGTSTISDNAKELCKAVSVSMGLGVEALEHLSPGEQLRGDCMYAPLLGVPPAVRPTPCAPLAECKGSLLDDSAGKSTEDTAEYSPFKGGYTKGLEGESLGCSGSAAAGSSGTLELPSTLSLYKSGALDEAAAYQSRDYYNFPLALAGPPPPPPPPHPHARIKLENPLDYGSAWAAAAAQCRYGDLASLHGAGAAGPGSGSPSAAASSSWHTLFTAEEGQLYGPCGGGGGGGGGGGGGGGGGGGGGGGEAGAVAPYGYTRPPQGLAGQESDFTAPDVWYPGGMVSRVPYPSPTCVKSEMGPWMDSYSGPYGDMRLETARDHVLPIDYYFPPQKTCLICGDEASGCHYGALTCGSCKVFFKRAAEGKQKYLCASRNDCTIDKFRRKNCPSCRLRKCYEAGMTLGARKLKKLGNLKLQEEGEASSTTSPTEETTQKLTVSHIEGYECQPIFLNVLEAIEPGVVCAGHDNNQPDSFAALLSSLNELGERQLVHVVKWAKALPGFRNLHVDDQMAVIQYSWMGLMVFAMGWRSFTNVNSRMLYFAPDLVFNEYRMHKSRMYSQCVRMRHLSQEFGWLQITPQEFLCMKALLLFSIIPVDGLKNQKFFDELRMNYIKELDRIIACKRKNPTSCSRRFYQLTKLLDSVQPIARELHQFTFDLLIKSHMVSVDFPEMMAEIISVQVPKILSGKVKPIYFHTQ
# Method in brief: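 Nucleolar translocation of AR-RFP, with TIF2-GFP coexpressed in human osteosarcoma U2OS, imaged by high-content fluorescence. Compounds tested singly at 20 uM final, confirmed in triplicate, then titrated 0.195–50 uM final; gain-of-signal relative to DMSO.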
# [18] = target: Ratio of Nucleoli Translocation and Cytoplasm, AR (gene 367) (UniProt P10275); assay: UPITT_HCI_U2OS_AR_TIF2_Nucleoli_Cytoplasm_Ratio_Antagonist: University of Pittsburgh U2OS Androgen Receptor-Transcriptional Intermediary Factor 2 (AR-TIF2) Antagonism High Content Imaging Assay for Ratio of Nucleoli Translocation and Cytoplasm (AID 2283999; active = hit-call score of the fitted dose curve at least 0.9, where 1 is the maximum;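 note: antagonists lower the DHT-driven ratio of nucleolar to cytoplasmic red signal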)
# Ratio of Nucleoli Translocation and Cytoplasm, AR (gene 367), sequence (P10275 whole entry, looked up): as above
# Method in brief: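 U2OS cells co-expressing RFP-tagged human AR and GFP-tagged TIF2, antagonist mode with DHT as baseline. Nucleolar-to-cytoplasmic red fluorescence ratio imaged by high-content microscopy; final compound 20 uM (0.2% DMSO) primary, 0.195–50 uM (0.5% DMSO) concentration-response.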
# [19] = target: Ratio of Nucleoli Translocation and Cytoplasm, AR (gene 367) (UniProt P10275); assay: UPITT_HCI_U2OS_AR_TIF2_Nucleoli_Cytoplasm_Ratio_Agonist: University of Pittsburgh U2OS Androgen Receptor-Transcriptional Intermediary Factor 2 (AR-TIF2) Agonism High Content Imaging Assay for Ratio of Nucleoli Translocation and Cytoplasm (AID 2284000; active = hit-call score of the fitted dose curve at least 0.9, where 1 is the maximum;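 note: hits raise the red nucleolar to cytoplasm ratio above vehicle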)
# Method in brief: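 U2OS cells expressing RFP-tagged human AR and GFP-tagged TIF2 were imaged by high-content fluorescence microscopy. The endpoint is the ratio of nucleolar to cytoplasmic red fluorescence, fitted for gain of signal relative to DMSO. Concentration-response spanned 0.195 to 50 uM final (0.5% DMSO).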
smiles,measurement,setting,value
CC(C)C(=O)Nc1ccc([N+](=O)[O-])c(C(F)(F)F)c1,AC50,[1],5.06 µM (active)
same,AC50,[2],5.21 µM (active)
same,outcome,[3],inactive
same,outcome,[4],inactive
same,outcome,[5],inactive
same,outcome,[6],inactive
same,outcome,[7],inactive
same,AC50,[8],30.8 µM (active)
same,outcome,[9],inactive
same,outcome,[10],inactive
same,AC50,[11],5.47 µM (active)
same,outcome,[12],inactive
CCOc1ccc2[nH]cc(C(=O)NCc3ccccc3)c(=O)c2n1,outcome,[13],inactive
same,outcome,[14],inactive
same,outcome,[15],inactive
same,outcome,[16],inactive
same,outcome,[4],inactive
same,outcome,[5],inactive
c1ccc2cc3ccccc3cc2c1,AC50,[1],0.003 µM (active)
same,AC50,[2],0.003 µM (active)
same,outcome,[4],inactive
same,AC50,[6],0.0075 µM (active)
same,outcome,[7],inactive
same,outcome,[8],inactive
same,outcome,[9],inactive
same,outcome,[10],inactive
same,outcome,[11],inactive
same,outcome,[12],inactive
CCCCCCCC1CCC(=O)O1 (stereo unspecified),AC50,[13],46.4 µM (active)
same,outcome,[14],inactive
same,outcome,[15],inactive
same,outcome,[1],inactive
same,outcome,[2],inactive
same,outcome,[3],inactive
same,outcome,[4],inactive
same,outcome,[5],inactive
same,outcome,[6],inactive
same,outcome,[7],inactive
same,outcome,[8],inactive
same,outcome,[9],inactive
same,outcome,[10],inactive
same,outcome,[11],inactive
same,outcome,[12],inactive
C=CCc1cc(S(=O)(=O)c2ccc(O)c(CC=C)c2)ccc1O,AC50,[17],84 µM (active)
same,outcome,[18],inactive
same,outcome,[19],inactive
same,AC50,[13],12.3 µM (active)
same,AC50,[14],8.67 µM (active)
same,outcome,[15],inactive
same,outcome,[16],inactive
same,outcome,[1],inactive
same,outcome,[2],inactive
same,outcome,[4],inactive
same,outcome,[6],inactive
same,outcome,[7],inactive
same,outcome,[8],inactive
same,outcome,[9],inactive
same,outcome,[10],inactive
same,outcome,[11],inactive
same,outcome,[12],inactive
CC(C)c1nnc2ccc(-c3ocnc3-c3cc(F)ccc3F)cn12,AC50,[13],25.6 µM (active)
same,AC50,[14],76.2 µM (active)
same,outcome,[15],inactive
same,AC50,[16],50 µM (active)
same,outcome,[4],inactive
Cn1c(=O)c2[nH]cnc2n(C)c1=O,outcome,[1],inactive
same,outcome,[2],inactive
same,outcome,[3],inactive
same,outcome,[4],inactive
same,outcome,[6],inactive
same,outcome,[7],inactive
same,outcome,[8],inactive
same,outcome,[9],inactive
same,outcome,[10],inactive
same,outcome,[11],inactive
same,outcome,[12],inactive
CCc1ccc(O)c(C(C)(C)C)c1,outcome,[13],inactive
same,outcome,[14],inactive
same,outcome,[15],inactive
same,outcome,[16],inactive
same,AC50,[1],0.679 µM (active)
same,AC50,[2],0.672 µM (active)
same,outcome,[4],inactive
same,outcome,[5],inactive
same,AC50,[6],1.03 µM (active)
same,AC50,[7],30 µM (active)
same,outcome,[8],inactive
same,AC50,[9],20 µM (active)
same,AC50,[10],35.3 µM (active)
same,outcome,[11],inactive
same,AC50,[12],35 µM (active)
